Source: PubChem BioAssay
SENP6 block = blocks the human protease SENP6; Q9GZR1; Recombinant SENP6 catalytic domain, aminoluciferin luminescence; inhibition, % at 10 µM; 1.8% of 330,000 active; AID 2599;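 active = inhibition above about 50% at the single tested dose, limit read from the data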;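 also: plate controls were DMSO wells with enzyme for no effect and DMSO wells lacking enzyme for full effect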
PPC-1+TRAIL kill = PPC-1 cancer cell killing with TRAIL present | PPC-1 cells + TRAIL, ATPLite viability luminescence | cell killing (% activity), % at 4 µM or 5 µM | 0.41% of 220,000 active | AID 1443;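 active = cell killing above 50% in the first pass at 4 µM, then a duplicate retest at 5 µM averaging 50% or more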;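 also: plate controls were cells with TRAIL plus DMSO for no effect and medium-only wells lacking cells for full effect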
SENP7 inh = blocks the human protease SENP7; Q9BQF6; recombinant SENP7, Z-RLRGG-aminoluciferin luminescence, 40 min; inhibition, % at 5 µM; 1.5% of 330,000 active; AID 434973;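 active = inhibition above about 50% at the single test dose, limit read from the data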;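 also: plate controls were DMSO with enzyme for no effect and no enzyme buffer wells for full effect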
Target sequence (Q9BQF6 706-1050 limits assumed): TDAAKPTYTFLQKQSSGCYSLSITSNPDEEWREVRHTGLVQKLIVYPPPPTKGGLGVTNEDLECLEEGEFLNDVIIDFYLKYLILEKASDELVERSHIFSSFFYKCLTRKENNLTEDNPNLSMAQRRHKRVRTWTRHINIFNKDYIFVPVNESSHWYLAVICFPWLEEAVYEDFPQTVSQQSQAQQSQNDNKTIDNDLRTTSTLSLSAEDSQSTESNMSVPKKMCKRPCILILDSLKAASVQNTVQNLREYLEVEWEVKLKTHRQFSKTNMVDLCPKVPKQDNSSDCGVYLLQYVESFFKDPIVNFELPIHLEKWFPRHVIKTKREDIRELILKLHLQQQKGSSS
SENP8 block-1 = blocks human SENP8 cleavage of Nedd8 substrate; Q96LD8; recombinant SENP8, Nedd8 substrate fluorescence; inhibition, % at 20 µM; 0.64% of 360,000 active; AID 602440; in the data active = inhibition mostly above about 40%, no sharp cut-off; inactive = mostly below about 27%
Target sequence (Q96LD8 whole entry, looked up): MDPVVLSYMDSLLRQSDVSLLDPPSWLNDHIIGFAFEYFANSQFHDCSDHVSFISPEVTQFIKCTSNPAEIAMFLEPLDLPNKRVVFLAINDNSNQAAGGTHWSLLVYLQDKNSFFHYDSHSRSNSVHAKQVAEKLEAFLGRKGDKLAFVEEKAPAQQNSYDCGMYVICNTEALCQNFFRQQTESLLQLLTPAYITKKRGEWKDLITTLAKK
C8 TRAIL sens = caspase-8 TRAIL sensitization | AID 624354 | inhibition (viability loss, TRAIL sensitization), % at 10 µM | 1% of 360,000 active | NB7+C8 cells + TRAIL, ATPlite viability luminescence;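 active = compounds causing at least 50% loss of cell viability in the single-dose screen, relative to plate controls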
SENP8 block-2 = blocks the human protease SENP8; Q96LD8; purified SENP8, Z-RLRGG-aminoluciferin cleavage, luminescence; inhibition, % at 10 µM; 1.2% of 330,000 active; AID 2540; in the data active = inhibition above about 50%
SENP8 inh conf = confirmation of human SENP8 protease inhibitors; shares compounds with SENP8 block-1; purified SENP8, Nedd8-AMC/pro-Nedd8 cleavage fluorescence, 30 min; inhibition, % at 25 µM; 15% of 1,400 active; in the data active = inhibition mostly above about 39%, no sharp cut-off; inactive = mostly below about 34%
An asterisk follows results filed as active; ! = not confirmed by another sample. An excerpt weighted towards active compounds, which were near 3% of everything screened.

COCCCNC(=S)N(Cc1cccnc1)Cc1ccc(OC)c(OC)c1 was read as SENP6 block -22, PPC-1+TRAIL kill 6, SENP7 inh 1, SENP8 block-1 0, C8 TRAIL sens -18 and SENP8 block-2 -5.
Screening O=C(Nc1c(-c2ccccc2)[nH][nH]c1=O)c1ccc(-c2ccccc2)cc1 returned SENP8 block-1 16 and C8 TRAIL sens -22.
`O=C(Cc1cc(=O)[nH][nH]1)N/N=C/c1c(Cl)cccc1Cl` gave SENP6 block 11, PPC-1+TRAIL kill 8, SENP7 inh -4, SENP8 block-1 44*!, C8 TRAIL sens -2, SENP8 block-2 4 and SENP8 inh conf 19.
For O=C(O)c1ncsc1-c1ccccc1 the results were SENP6 block -12, PPC-1+TRAIL kill -4, SENP7 inh -3, SENP8 block-1 43*, C8 TRAIL sens 7, SENP8 block-2 -3 and SENP8 inh conf 23.
`COCCNC(=O)C1(C)CCCN(CCS(=O)(=O)c2ccc(C)cc2)C1` (stereo not given) gave SENP8 block-1 -1 and C8 TRAIL sens -3.
For CC1=C(/C=N/Nc2ccc([N+](=O)[O-])cc2[N+](=O)[O-])C(C)(C)CCC1 the results were SENP6 block -6, PPC-1+TRAIL kill 2, SENP7 inh 7, SENP8 block-1 46*, C8 TRAIL sens 9, SENP8 block-2 -3 and SENP8 inh conf 2.
For CCOC(=O)C1C(=O)CC(C)(O)C(C(=O)OCC)C1c1ccc([N+](=O)[O-])cc1 (stereo not given) the results were SENP6 block -9, PPC-1+TRAIL kill 6, SENP7 inh 0, SENP8 block-1 46*, C8 TRAIL sens 10, SENP8 block-2 -1 and SENP8 inh conf 27.
Screening COc1ccccc1CNC(=O)[C@H](C)N1C(=O)N2CCc3c([nH]c4ccccc34)[C@@]2(C)C1=O returned SENP6 block -2, SENP7 inh 0, SENP8 block-1 43*, C8 TRAIL sens 5, SENP8 block-2 8 and SENP8 inh conf 14.
Screening CCOC(=O)C1CCN(C(=O)Nc2ccc3oc(C)nc3c2)CC1 returned SENP6 block -9, PPC-1+TRAIL kill 5, SENP7 inh -4, SENP8 block-1 46*, C8 TRAIL sens -9, SENP8 block-2 7 and SENP8 inh conf 6.
Cc1ccc(C)c(C(=O)COC(=O)c2cc([N+](=O)[O-])ccc2NCCO)c1 was read as PPC-1+TRAIL kill 14, SENP8 block-1 18 and C8 TRAIL sens -7.
`CC(C)=CCc1c(O)cc2c(c1O)C(=O)CC(c1ccccc1)O2` (stereo not given) gave SENP6 block -14, SENP7 inh 6, SENP8 block-1 42*, C8 TRAIL sens 8, SENP8 block-2 -11 and SENP8 inh conf 14.
`CSCCC(NC(=O)COc1ccccc1)C(=O)NCCOc1ccccc1` (stereo not given) gave SENP6 block -4, SENP7 inh 2, SENP8 block-1 2, C8 TRAIL sens -14 and SENP8 block-2 -4.
O=C(O)C1CC(=O)N(C2CCCCC2)C1c1ccccc1 (stereo not given) was read as SENP6 block -19, PPC-1+TRAIL kill 27, SENP7 inh 4, SENP8 block-1 41*, C8 TRAIL sens -4, SENP8 block-2 0 and SENP8 inh conf 10.
Cc1ccc2c(c1)COc1c3ccc(C(=O)NC(C)C)cc3nn1-2 was read as SENP6 block 36, PPC-1+TRAIL kill 33, SENP7 inh 34, SENP8 block-1 -204, C8 TRAIL sens 47 and SENP8 block-2 35.
`Cc1cc(C)n2c(SCc3ccc(Br)cc3)nnc2n1` gave SENP6 block 5, PPC-1+TRAIL kill 10, SENP7 inh -5, SENP8 block-1 18, C8 TRAIL sens -13 and SENP8 block-2 -1.
For CCNC(=S)NNc1ccccc1 the results were SENP6 block 0, PPC-1+TRAIL kill 1, SENP7 inh -1, SENP8 block-1 43*, C8 TRAIL sens -7, SENP8 block-2 3 and SENP8 inh conf 2.
Screening CCOc1ccc(C=NNc2ccc(S(=O)(=O)Nc3ccccc3C(=O)O)cc2[N+](=O)[O-])cc1 returned SENP6 block -1, SENP7 inh -6, SENP8 block-1 49*, C8 TRAIL sens 4, SENP8 block-2 11 and SENP8 inh conf 28.
Cc1ccc(C(=O)NCC(=O)OCC(=O)N2CCCc3ccccc32)cc1 was read as SENP6 block -15, PPC-1+TRAIL kill -5, SENP7 inh 2, SENP8 block-1 55*, C8 TRAIL sens -5, SENP8 block-2 3 and SENP8 inh conf -3.
For CCSC1=NCCN1C(=O)c1ccc(S(=O)(=O)N(C)C)cc1 the results were SENP6 block -10, PPC-1+TRAIL kill -6, SENP7 inh 4, SENP8 block-1 17, C8 TRAIL sens -1 and SENP8 block-2 4.
For CCOC(=O)c1nn(-c2ccc(OC)cc2)c(=O)c2c(N)scc12 the results were SENP6 block 25, PPC-1+TRAIL kill 26, SENP7 inh -6, SENP8 block-1 41*, C8 TRAIL sens 8, SENP8 block-2 3 and SENP8 inh conf 53*.
Nc1ccccc1O was read as SENP6 block 13, SENP7 inh 9, SENP8 block-1 58*, C8 TRAIL sens -6, SENP8 block-2 4 and SENP8 inh conf 13.
For c1cncc(-c2nc3ccccc3o2)c1 the results were SENP6 block -19, PPC-1+TRAIL kill 16, SENP7 inh 9, SENP8 block-1 16, C8 TRAIL sens -2 and SENP8 block-2 0.
`O=C(Cn1cnc2ccccc2c1=O)Nc1nnc(SCc2ccccc2)s1` gave SENP6 block 17, PPC-1+TRAIL kill -6, SENP7 inh 3, SENP8 block-1 42*, C8 TRAIL sens -5, SENP8 block-2 7 and SENP8 inh conf 12.
COCOc1cc(O)c(C(=O)/C=C/c2ccccc2)c(OCOC)c1 was read as SENP6 block 7, SENP7 inh -9, SENP8 block-1 51*, C8 TRAIL sens 19, SENP8 block-2 12 and SENP8 inh conf 6.
Screening O=C(Nc1ccc2c(c1)C(=O)OC2)c1ccc(F)cc1F returned SENP6 block 3, PPC-1+TRAIL kill 8, SENP7 inh 1, SENP8 block-1 6, C8 TRAIL sens -3 and SENP8 block-2 1.
Screening O=[N+]([O-])c1cc(CN2CCC(O)CC2)ccc1Cl returned SENP6 block -5, PPC-1+TRAIL kill 10, SENP7 inh -11, SENP8 block-1 10, C8 TRAIL sens 0 and SENP8 block-2 -11.
